Screens: PubChem BioAssay, National Center for Advancing Translational Sciences (NCATS)
Most compounds without a hit are left out; they make up all but 2.9% or so of the library.
D3 ag – D3 dopamine receptor (human) agonism. 0.58% of 410,000 active. max activation, %. AID 652048. D3R DiscoveRx beta-arrestin cells, luminescence, 90 min. P35462; in the data active = max activation above about 30%; also: 0% is about no effect
Target sequence (P35462 whole entry, looked up): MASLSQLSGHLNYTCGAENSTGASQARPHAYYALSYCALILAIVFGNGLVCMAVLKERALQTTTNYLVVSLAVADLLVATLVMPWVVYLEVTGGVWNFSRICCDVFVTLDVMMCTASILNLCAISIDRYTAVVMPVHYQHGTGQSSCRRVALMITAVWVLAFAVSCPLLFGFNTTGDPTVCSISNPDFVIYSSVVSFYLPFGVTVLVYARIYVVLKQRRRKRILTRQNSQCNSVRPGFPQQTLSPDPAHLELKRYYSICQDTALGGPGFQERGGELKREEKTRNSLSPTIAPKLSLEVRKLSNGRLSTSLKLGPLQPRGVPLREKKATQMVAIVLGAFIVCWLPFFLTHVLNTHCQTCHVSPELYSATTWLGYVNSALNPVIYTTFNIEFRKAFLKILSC
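Agonist-mode cell screen: cells plated at 1500/well and incubated overnight at 37 °C, then exposed to library compounds for 90 min at 37 °C. Detection reagent was added for 30–60 min at room temperature, and luminescence was read.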
DRD3 antagonist – D3 dopamine receptor (human) antagonism. D3R cells, DiscoveRx beta-arrestin luminescence, antagonist mode; active compounds read low. max response, negative = inhibition, %. 2.5% of 360,000 active; in the data active = max response below about -50%; inconclusive = no clear call, values can overlap the other calls; also: % is scaled to controls: 0 for no effect and ±100 for the full control effect
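Cells expressing the human receptor were seeded at 1500 cells/well, incubated overnight at 37 degrees C in 5% CO2, then exposed to library compounds with dopamine controls for 90 minutes at 37 degrees C before luminescent detection.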
Integrin act MD – activates integrin-mediated alleviation for muscular dystrophy | alpha7betagal myoblasts, beta-gal FDG fluorescence, 48 h | 0.064% of 350,000 active | Potency, µM (series often up to 38.3 µM), without a hit: top-dose activation, most hits filed as activators; active = well fitted activation curve with a large enough effect; inconclusive = small, poorly fitted or top-dose-only effect; inactive = no such curve, though single readings can be large or run the other way;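 also: potency is read from the fitted curve at half-maximal effect; 100% = response of the positive control SU9516; nearly all actives have a fitted effect of over 60% in size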
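Alpha7betagal+/- myoblasts (passage 13) were plated 16-24 hr, then exposed to compounds (1:260 dilution of DMSO stock) for 48 hours at 37C. After MPER lysis, β-galactosidase reporter activity was read as FDG fluorescence (ex 480/em 540) after 30 minutes.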
The depositor's hits bear a star; ? = inconclusive; nt = not tested or not shown; [ ] = dose if it differs, or a comment.

SMILES | D3 ag | DRD3 antagonist | Integrin act MD
O=C1C=C(NCc2ccccc2)c2ccccc2C1=O | -14 | -71* | -60%
CCC(C)NC(=O)CC(C)C (stereo not given) | 0 | 9 | 42%
Cn1c(=O)oc2cc(S(=O)(=O)Nc3ccccc3)ccc21 | 11 | 6 | -7%
Cc1ccc(C)c(NC(=O)CSc2nnc([C@@H](N)Cc3ccccc3)o2)c1 | -29 | 15 | 10%
Cc1ccc(OCCn2cncn2)c([N+](=O)[O-])c1 | -3 | -17 | -4%
CC(=O)Nc1ccc(NC(=O)c2cc(=O)c3cc(C)cc(C)c3o2)cc1 | 2 | 1 | 11µM*
O=[N+]([O-])c1ccc(NN=Cc2ccccc2O)nc1 | -6 | -4 | -25%
COc1ccc(-c2csc(C(O)c3ccc(F)c(OC)c3)n2)cc1 (stereo not given) | 16 | 30 | nt
OCC[C@@H]1C[C@H](O)[C@@H](O)[C@]2(OCCc3cc(C(F)(F)F)ccc32)O1 | 1 | -5 | 12%
CC(C)Oc1ccc(C(=O)N/N=C/c2ccc(-c3ccc(S(=O)(=O)Nc4ncccn4)cc3)o2)cc1 | 5 | -55* | 3%
CC(C)C[C@H]1CNC(=S)N1CC1CCCN1C[C@H](Cc1ccc(O)cc1)N1C[C@H](Cc2ccccc2)N(CC2CCCCC2)C1=S (stereo not given in full) | -44 | -81* | -8%
CC1CC(C)CN(CCCNC(=O)C2CCN(c3nnc(-n4cccc4)s3)CC2)C1 (stereo not given) | -6 | -24 | -42%
OC(CN1CCc2ccccc2C1)c1ccccc1 (stereo not given) | -25 | -24 | 5%
COc1cccc(CNS(=O)(=O)c2ccccc2Br)c1OC | 32* | 6 | -8%
Cc1ccc(S(=O)(=O)N2CCCCC2)cc1NC(=O)c1ccc(Cl)nc1 | 1 | 14 | -22%
NC(=O)[C@H](Cc1cc2ccccc2s1)NC(=O)[C@@H]1CC2(CC(c3cccc(NC(=O)[C@@H]4CCC(=O)N4)c3)=NO2)CN1C(=O)/C=C/c1c(F)cccc1Cl (stereo not given in full) | 34* | 9 | 6%
CCCCCCC1CC(CCc2nc(=S)[nH][nH]2)C(=O)O1 (stereo not given) | -2 | -13 | 9%
Nc1nc(Nc2cccc(F)c2)nc(N2CCOCC2)c1[N+](=O)[O-] | -10 | -16 | -17%
C=CCn1c(Cc2cccs2)nnc1SCC(=O)NC1CC1 | 3 | 6 | 5%
CCN(CC)C(=O)Cn1cc(S(=O)(=O)CC(=O)Nc2ccc(OC)c(OC)c2)c2ccccc21 | 1 | -11 | -14%
COc1ccc(-c2cn3c(n2)sc2cc(C(=O)Nc4cccc(OC)c4)ccc23)cc1 | 11 | nt | nt
COCCCNCCCOc1ccc(C)cc1Br | -20 | -73* | -44%
Cc1ccc(S(=O)(=O)N(C)C)cc1NC(=O)COC(=O)COc1ccc2c(C)cc(=O)oc2c1 | -17 | -6 | -4%
NC(=O)c1ccc(NC(=O)CN2CCN(C(=O)c3ccco3)CC2)cc1 | 14 | 8 | -36%
COc1ccc(-c2cn3c(C)c(C(=O)N4CCCc5ccccc54)sc3n2)cc1 | 6 | -9 | -9%
SMILES | D3 ag | DRD3 antagonist | Integrin act MD
COc1ccc(-c2cc(C(=O)Nc3cc(C)ccc3O)no2)cc1OC | 5 | nt | nt
COc1ccc(-c2nn(-c3ccccc3)cc2/C=N/Nc2ccc(Cl)c(C(=O)O)c2)cc1OC | 12 | 1 | 32%
CCOC(=O)c1ccc(NC(=S)Nc2ccc(C)cc2)cc1 | 1 | 1 | -4%
O=C(CC1NCCc2ccccc21)Nc1ccccc1 (stereo not given) | -10 | -74* | -30%
C[C@@H]1CN([C@H](C)CO)C(=O)CCCn2nncc2CO[C@H]1CN(C)C(=O)Nc1ccc2c(c1)OCO2 | -8 | ? | 2%
Cc1nc(-c2ccc(Cl)cc2)sc1C1(C)CC(c2ccc([N+](=O)[O-])cc2)=NO1 (stereo not given) | 51* | 16 | 18%
Cc1ccc(CSc2ncc(Cl)c(C(=O)NCc3ccccc3)n2)cc1 | -7 | nt | nt
CCCn1c2ccc(F)cc2c2nnc(SCCN(CC)CC)nc21 | -26 | nt | nt
CCCCN(C)S(=O)(=O)c1ccc(C(=O)Nc2nnc(CSC)o2)cc1 | -2 | -98* | -38%
CCOc1ccc(OCCN(C)Cc2ccccc2)cc1 | -4 | -83* | 15%
CN(C(=O)c1ccc(N2CCOCC2)c([N+](=O)[O-])c1)C1CCCCC1 | -13 | ? | -32%
COc1ccc(Br)cc1/C=N/NC(=O)CNC(=O)/C=C/c1ccccc1 | -11 | -67* | -20%
CN(CC(=O)NCCc1ccccc1)S(=O)(=O)c1cccs1 | -11 | -17 | -10%
O=c1c2cc(NC(=S)NCCCN3CCC(Cc4ccccc4)CC3)ccc2nc2n1CCCCC2 | -17 | -94* | -31%
COc1ccccc1CN1C2CCCC1CC(NC(=O)/C=C/c1ccccc1)C2 (stereo not given) | -16 | -65* | -54%
Cc1ccc(CNC(=O)c2cc3c(s2)CS(=O)(=O)C3)cc1 | -4 | -7 | -20%
CCc1cc(C(=O)NNC(=S)Nc2cccc(C)c2)cs1 | -8 | -101* | 16%
O=C(CCCn1c(=S)[nH]c2cc3c(cc2c1=O)OCO3)N1CCN(c2ccc(F)cc2)CC1 | 36* | 51 | -14%
O=C(c1ccc(C(=O)N2CCCc3ccccc32)s1)N1CCCc2ccccc21 | 16 | 12 | -6%
COc1ccc(OCC(=O)N2CCC(c3nc4ccccc4s3)CC2)cc1 | 4 | nt | nt
O=C(C[n+]1ccccc1)Nc1ccc(Cl)c([N+](=O)[O-])c1 | -4 | -14 | 6%
CSc1ncccc1C(=O)NC1CCN(Cc2ccccc2)CC1 | -12 | -60* | 4%
CC1CCN(CC(=O)Nc2cc(C(F)(F)F)ccc2Cl)CC1 | -10 | -8 | 23%
CCCCc1c(-c2ccccc2OC)ncn1Cc1ccc(-c2ccccc2)cc1 | -2 | ? | nt
O=C(CCc1nnc(COc2ccccc2)o1)NCc1ccc(Cl)s1 | -5 | -18 | 6%
SMILES | D3 ag | DRD3 antagonist | Integrin act MD
Cc1ccc(-c2nc3cc(C(C)C)ccc3o2)cc1NC(=O)c1cccs1 | 8 | nt | nt
CC1C(=O)Nc2ccccc2N1C(=O)c1ccc(Cl)cc1 (stereo not given) | 3 | 26 | -10%
Cc1ccc2nc(SCC(=O)Nc3cccc(S(N)(=O)=O)c3)[nH]c2c1 | 2 | 2 | 4%
Cc1ccc2oc(-c3ccccc3)c(C(=O)O)c(=O)c2c1 | -2 | -53* | 19%
O=C(O)CCn1cc(-c2ccc(Cl)cc2)nc1-c1ccc(Cl)nc1 | 8 | 0 | -3%
Cc1noc(C)c1S(=O)(=O)Nc1cccc(CO)c1 | 1 | 2 | 24%
CC(C)=CCC1C(=O)N(c2ccccc2)N(c2ccccc2)C1=O | -20 | nt | nt
N#Cc1ccc(N)cc1OCCCN1CCCCC1 | -25 | -52* | 4%
O=C(NC(c1ccc(Cl)cc1)c1ccsc1)C1CCN(Cc2ccc(Oc3ccccc3)cc2)CC1 (stereo not given) | -18 | -64* | nt
Nc1ncnc2c1ncn2[C@@H]1O[C@H](CNC(=O)[C@H](N)Cc2cscn2)[C@@H](O)[C@H]1O | -2 | -84* | 15%
Cc1ccc(CN2C(=O)C(=O)c3cc(C)ccc32)cc1 | -11 | -54* | -32%
CCN(CC)C(=O)[C@H]1CC(CC(=O)NCCc2ccccn2)C(=O)N2CCc3c([nH]c4ccc(OC)cc34)[C@]12C (stereo not given in full) | -33 | -19 | 9%
CCc1nc2ccc(C(=O)NCCCn3ccnc3)cn2c1N(C)Cc1cc2ccccc2s1 | 3 | 17 | nt
Cc1ccc(C2CC(=O)Oc3cc(C)cc(C)c32)cc1 (stereo not given) | 4 | -23 | -22%
